Inconclusive results are not listed. A call without a number means that no potency is given here. Unmarked numbers belong to inactive results. Active and inactive are the calls of the source. The call rests on the fitted dose curve; in most records, active means well fitted inhibition curve with a large enough effect; inconclusive means small, poorly fitted or top-dose-only effect; inactive means flat fitted curve, though single readings scatter.

The text below walks through data of PubChem BioAssay (NCATS).

The test system of the test is Zika virus NS2B-NS3 protease. Briefly: Primary screen GU AMC qHTS for Zika virus inhibitors (AID 1347154). Further: nearly all actives have a fitted effect of over 70% in size. As to conditions: Zika NS2B-NS3 unlinked protease, AMC fluorogenic substrate; series mostly up to 54.1 µM; activity change, negative = inhibition: at the top concentration. The procedure, abridged: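 Fluorogenic AMC-substrate cleavage by noncovalent NS2B-NS3 protease complex (25 nM, pH 8.0 Tris buffer with Tween 20) followed for 15 minutes at room temperature (~20% conversion). Percent inhibition from ex340/em450 signal change, fitted by 4-parameter Hill equation.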
In general terms: Quantitative high-throughput screening tests each substance at several concentrations.
For the compound `Cc1cc(NS(=O)(=O)c2ccc(N)cc2)no1`, the Potency result was “inactive”.
As for `CCCN[C@H]1CCc2nc(N)sc2C1`, the Potency entry was “inactive”.
Regarding `NC(=O)N1c2ccccc2CC(=O)c2ccccc21`, the Potency entry was “inactive”.
Take `CCCCCCNC(=O)n1cc(F)c(=O)[nH]c1=O`: the Potency result is “inactive”.
For `Cc1nnc(NS(=O)(=O)c2ccc(N)cc2)s1`, the Potency entry was “inactive”.
Regarding `CCOC(=O)[C@H](CCc1ccccc1)N[C@H]1CCc2ccccc2N(CC(=O)O)C1=O`, the Potency result is “inactive”.
As for `CCc1cc(C(N)=S)ccn1`, the Potency result is “inactive”.
Take `O=S(=O)(c1cccc2cnccc12)N1CCCNCC1`: the Potency entry is “inactive”.
As for `NCCCC(O)(P(=O)(O)O)P(=O)(O)O`, the Potency entry is “inactive”.
`Cn1c(=O)c2c(ncn2CC(O)CO)n(C)c1=O` (configuration not stated): the Potency entry is “inactive”.
Same read-out and setting: the value for `O=c1cc(O)c(Cl)c[nH]1` was “inactive”.
Consider `CCn1cc(C(=O)O)c(=O)c2cc(F)c(N3CCN(C)CC3)cc21`, for which the “activity change, negative = inhibition” value is -3.56% [at 25.8 µM].
With `Cc1ccnc2c1NC(=O)c1cccnc1N2C1CC1`, the Potency result is “inactive”.
As to `CC[C@H](NC(C)C)[C@H](O)c1ccc(O)c2[nH]c(=O)ccc12`, the Potency result is “inactive”.
Regarding `CC(C)OC(=O)OCOP(=O)(CO[C@H](C)Cn1cnc2c(N)ncnc21)OCOC(=O)OC(C)C`, the Potency entry was “inactive”.
On the same count and under the same terms, the result for `CCCOc1ccc(C(=O)OCCN(CC)CC)cc1N` reads “inactive”.
For the compound `CC(=O)[C@H]1CC[C@H]2[C@@H]3CC=C4C[C@@H](O)CC[C@]4(C)[C@H]3CC[C@]12C`, the Potency result was “inactive”.
As to `COc1ccccc1OCC(O)COC(N)=O` (configuration not stated), the Potency result is “inactive”.
Same read-out and setting: the result for `COCCCOc1cc(C[C@@H](C[C@H](N)[C@@H](O)C[C@H](C(=O)NCC(C)(C)C(N)=O)C(C)C)C(C)C)ccc1OC` reads “inactive”; that for `C#CCN[C@@H]1CCc2ccccc21`, “inactive”; that for `O=C(O)CCn1c2c(c3ccccc31)C[C@H](NS(=O)(=O)c1ccc(F)cc1)CC2`, “inactive”.
Take `Nc1ccc(S(=O)(=O)Nc2ccccn2)cc1`: the Potency entry was “inactive”.
For `COc1ncnc(NS(=O)(=O)c2ccc(N)cc2)c1OC`, the Potency entry was “inactive”.
With `C[C@]12C=CC(=O)C=C1CC[C@@H]1[C@@H]2C(=O)C[C@@]2(C)[C@H]1CC[C@]2(O)C(=O)CO`, the Potency entry was “inactive”.
For `O=C(N[C@H](CO)[C@H](O)c1ccc([N+](=O)[O-])cc1)C(Cl)Cl`, the Potency entry was “inactive”.
On the same count and under the same terms, the value for `Clc1ccccc1CN1CCc2sccc2C1` was “inactive”.
As to `CC1=NN(c2ccccc2)C(=O)C1`, the Potency entry is “inactive”.
Take `Cc1ncc([N+](=O)[O-])n1CCO`: the Potency result is “inactive”.
Consider `CCN(C)C(=O)Oc1cccc([C@H](C)N(C)C)c1`, for which the Potency entry was “inactive”.
Regarding `NNC(=O)c1ccncc1`, the Potency entry was “inactive”.
Turning to `CC(N)C12CC3CC(CC(C3)C1)C2` (configuration not stated), the Potency result was “inactive”.
Turning to `NC(N)=NC(N)=NCCc1ccccc1`, the Potency result was “inactive”.
Take `COc1cc(NS(=O)(=O)c2ccc(N)cc2)nc(OC)n1`: the Potency entry is “inactive”.
On to `CN(CCOc1ccc(CC2SC(=O)NC2=O)cc1)c1ccccn1` (configuration not stated), for which the “activity change, negative = inhibition” value is -11.5%.
Regarding `CCOCC(O)COc1ccc(NC(=O)CC[S+](C)C)cc1` (configuration not stated), the Potency entry is “inactive”.
As to `COC(c1ccccc1)(c1ccccc1)[C@H](Oc1nc(C)cc(C)n1)C(=O)O`, the Potency entry is “inactive”.
Turning to `OC(Cn1cncn1)(Cn1cncn1)c1ccc(F)cc1F`, the Potency result is “inactive”.
